Screening data deposited in PubChem by National Center for Advancing Translational Sciences (NCATS).
FLuc inh: inhibitors of firefly (Photinus pyralis) luciferase; purified P. pyralis luciferase, luminescence, biochemical; Potency, µM (doses to about 115 µM), most hits filed as inhibitors; 76,000 tested, 2.5% active; AID 1347043; also: nearly all actives have a fitted effect of over 65% in size
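Luminescence read by CCD imager after adding enzyme (10nM final) to wells holding compound, titrated in qHTS. Substrates 10uM each D-luciferin and ATP; buffer 50mM Tris acetate pH 7.5, 10mM Mg acetate, Tween-20, BSA.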
HEK293 tox: kills HEK 293 cells; 94,000 tested, 6.6% active; HEK 293 viability, ATP luminescence (CellTiter-Glo), 48-72 h; Potency, µM (top dose mostly 115 µM), for the others: at the highest dose activity change, negative = cytotoxicity, most hits filed as inhibitors; AID 1345083; also: nearly all actives have a fitted effect of over 60% in size
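Cells seeded first (HEK 293, 250 cells/well), then compound added by pintool. Incubation ran 48 or 72 hr at 37 degree Celsius. CellTiter-Glo was added and luminescence imaged after 10 min at room temperature.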
3T3 cytotox: NIH 3T3 cell cytotoxicity; NIH 3T3 viability, CellTiter-Glo ATP luminescence, 48-72 h; Potency, µM (doses to about 96.7 µM), for inactives: top-dose activity change, negative = cytotoxicity, actives largely listed as inhibitors; 94,000 tested, 4.3% active; AID 1345082; also: nearly all actives have a fitted effect of over 55% in size
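Cytotoxicity is measured as loss of cellular ATP: NIH 3T3 cells (400/well) are exposed to compound for 48 or 72 hr at 37 °C, then CellTiter-Glo luminescence is imaged after 10 min at room temperature.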
hNpr1 antagonist: antagonists of human natriuretic peptide receptor Npr1. 76,000 tested, 1.6% active. HEK293 hNpr1 GloSensor cGMP, ANP-stimulated luminescence. P16066. Potency, µM (titrated, usually from 46.3 µM), without a hit: at the top dose activity change, negative = inhibition, hits mostly inhibitors. AID 1347048; calls by dose curve; also: nearly all actives have a fitted effect of over 60% in size
Target sequence (P16066 whole entry, looked up): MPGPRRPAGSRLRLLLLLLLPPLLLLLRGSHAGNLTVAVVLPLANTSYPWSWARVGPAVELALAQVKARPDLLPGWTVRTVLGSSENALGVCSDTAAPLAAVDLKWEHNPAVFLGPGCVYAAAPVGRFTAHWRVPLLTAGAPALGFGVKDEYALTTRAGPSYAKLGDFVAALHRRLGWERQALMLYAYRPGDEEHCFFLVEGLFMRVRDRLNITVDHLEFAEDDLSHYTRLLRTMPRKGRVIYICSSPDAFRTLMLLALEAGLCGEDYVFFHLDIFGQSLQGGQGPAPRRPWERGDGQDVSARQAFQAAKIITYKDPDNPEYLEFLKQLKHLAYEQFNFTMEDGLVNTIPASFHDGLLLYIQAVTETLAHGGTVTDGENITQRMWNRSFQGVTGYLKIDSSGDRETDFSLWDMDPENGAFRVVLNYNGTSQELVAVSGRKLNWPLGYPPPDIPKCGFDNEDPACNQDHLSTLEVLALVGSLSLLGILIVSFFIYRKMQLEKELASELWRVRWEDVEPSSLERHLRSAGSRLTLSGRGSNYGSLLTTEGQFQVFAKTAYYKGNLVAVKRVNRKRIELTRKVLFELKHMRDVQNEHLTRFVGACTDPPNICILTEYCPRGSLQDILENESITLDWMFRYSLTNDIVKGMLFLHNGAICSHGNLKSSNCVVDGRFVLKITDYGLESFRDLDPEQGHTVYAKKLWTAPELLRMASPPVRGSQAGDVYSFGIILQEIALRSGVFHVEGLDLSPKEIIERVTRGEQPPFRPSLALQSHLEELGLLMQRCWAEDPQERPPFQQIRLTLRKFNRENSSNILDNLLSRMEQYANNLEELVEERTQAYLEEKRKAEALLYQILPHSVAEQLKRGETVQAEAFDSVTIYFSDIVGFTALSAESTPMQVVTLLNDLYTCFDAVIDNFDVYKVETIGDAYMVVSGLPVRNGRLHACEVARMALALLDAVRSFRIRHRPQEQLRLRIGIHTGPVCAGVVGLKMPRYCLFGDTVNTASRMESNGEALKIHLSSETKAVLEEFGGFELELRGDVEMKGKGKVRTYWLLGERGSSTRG
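Compound pre-incubated 30 min at room temperature on GloSensor-loaded HEK293 cells stably carrying hNpr1 and the pGS-40F cGMP biosensor. Stimulation uses hNppA at 0.1 nM final; luminescence is taken at baseline and 20 min post-agonist.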
Active calls of the source: *; ! = a repeat was not active; [ ] = remark or other dose. Only some compounds are listed: those with a hit (about 11% of all), similar ones and a draw of the others. Unless noted, calls follow the shape of the dose curve; as a rule, active = well fitted curve in the direction sought with a large enough effect; inconclusive = small, poorly fitted or top-dose-only effect, or another doubt; inactive = no such curve, though single readings can be large; an effect the other way counts as inactive or inconclusive. % is scaled to controls: 0 for no effect and ±100 for the full control effect; potency is read from the fitted curve at half-maximal effect.

What do the screens show for `O=C(c1cccc(Cl)c1)N1CCC2(CC1)CCN(Cc1cccs1)c1ccccc1O2`?
FLuc inh: inactive; HEK293 tox: 28µM*; 3T3 cytotox: inconclusive; hNpr1 antagonist: -5%

How did O=C(Nc1cnc(-c2cccnc2)nc1)C1CCCC1 do in these assays?
FLuc inh: 32µM*; HEK293 tox: 4%; 3T3 cytotox: -6%; hNpr1 antagonist: -11%

What do the screens show for `CNC(=O)[C@H]1CN(C(=O)c2ccc(C)cc2)[C@]2(C)C(=O)N(CC3CC3)c3ccccc3[C@H]12`?
HEK293 tox: inconclusive; 3T3 cytotox: -11%[46.1 µM]

How did Cc1ccc(-n2cc(CN3CCCCC3C(N)=O)c(-c3cccc(C)c3)n2)cc1 (stereo unspecified) do in these assays?
FLuc inh: inconclusive; HEK293 tox: 50µM*; 3T3 cytotox: 79µM*; hNpr1 antagonist: 5%

What do the screens show for `Cc1nc(-c2ccccc2)n(Cc2cccc(C(F)(F)F)c2)c(=O)c1CCO`?
FLuc inh: inactive; HEK293 tox: 50µM*; 3T3 cytotox: inconclusive; hNpr1 antagonist: 1%

How did CCOc1ccccc1N1CCN(c2ncncc2-c2nc(-c3ccccc3)no2)CC1 do in these assays?
FLuc inh: inactive; HEK293 tox: inconclusive; 3T3 cytotox: inconclusive; hNpr1 antagonist: -13%

How did Cn1cc(-c2cnc3[nH]cc(CC(=O)Nc4cccc(F)c4)c3c2)cn1 do in these assays?
FLuc inh: inactive; HEK293 tox: 45µM*; 3T3 cytotox: inconclusive; hNpr1 antagonist: -23%[70.6 µM]

Results for Cc1cc(C)cc(-c2ccc(CN3CCCC(N[S+](=O)([O-])c4ccccc4)C3)cc2)c1 (stereo unspecified) ?
HEK293 tox: 45µM*; 3T3 cytotox: inconclusive

What do the screens show for `Cc1ccc(Nc2ccnc(N3CCC(C(=O)NCc4cccs4)CC3)n2)cc1`?
HEK293 tox: 18µM*; 3T3 cytotox: 22µM*

How did COc1ccc(CCC(=O)N2C[C@@H]3CCCN4CCC[C@@H]([C@H]34)[C@H]2CCCC(=O)N2CCOCC2)cc1 do in these assays?
FLuc inh: inactive; HEK293 tox: 17%; 3T3 cytotox: inactive; hNpr1 antagonist: 4%

Results for COc1cccc(CNC(=O)c2cnc3cc(C)nn3c2)c1 ?
HEK293 tox: -8%[172 µM]; 3T3 cytotox: -16%[138 µM]

How did COCCN1Cc2ccc(NCC(C)C)nc2C(C)(C(=O)NC2CCC2)C1 (stereo unspecified) do in these assays?
FLuc inh: inactive; HEK293 tox: inconclusive; 3T3 cytotox: -28%[138 µM]; hNpr1 antagonist: -1%[70.6 µM]

What do the screens show for `COC(=O)c1ccc2nc(C[C@@H]3C[C@@H](C(C)C)[C@H](CNC(=O)CCCC(=O)O)C=C3C)[nH]c2c1`?
FLuc inh: inactive; HEK293 tox: inconclusive; 3T3 cytotox: -7%; hNpr1 antagonist: 8%

What do the screens show for `COc1cccc(CC(=O)N2CC(Oc3ccc(-c4nc(-c5ccccc5)no4)cc3)C2)c1`?
FLuc inh: 8.9µM*; HEK293 tox: 13µM*; 3T3 cytotox: inconclusive; hNpr1 antagonist: 3.5µM*

Results for COc1ncccc1-c1ncc2c(n1)OCCN(c1cccc(C(F)(F)F)c1)C2=O ?
FLuc inh: inactive; HEK293 tox: -16%[172 µM]; 3T3 cytotox: 25µM*; hNpr1 antagonist: 1%[70.6 µM]

Results for CC(C)(C)c1ccc(C(=O)NCc2nnc3c(-c4nc(C5CC5)no4)cccn23)cc1 ?
FLuc inh: 16µM*; HEK293 tox: inconclusive; 3T3 cytotox: inconclusive; hNpr1 antagonist: -16%

How did O=C(NCCc1c[nH]c2ccccc12)[C@@H]1C[C@H]2C(=O)NCCCCCCN(C(=O)c3ccco3)[C@H]2C1 do in these assays?
FLuc inh: inactive; HEK293 tox: -10%; 3T3 cytotox: 0%; hNpr1 antagonist: -21%

Results for Cc1nnc([C@H]2CCN(Cc3ccco3)C2)o1 ?
FLuc inh: inactive; HEK293 tox: 3%[230 µM]; 3T3 cytotox: -20%[230 µM]; hNpr1 antagonist: 0%[70.6 µM]

How did COc1ccc(C2Cn3cnc(C(=O)N4CCC(C(=O)Nc5ccccc5)CC4)c3CO2)cc1 (stereo unspecified) do in these assays?
FLuc inh: inconclusive; HEK293 tox: 2%; 3T3 cytotox: 0%; hNpr1 antagonist: -16%

What do the screens show for `O=C(c1ccccc1F)N1CCN(c2cc(-c3ccc(F)cc3)[nH]n2)CC1`?
FLuc inh: inactive; HEK293 tox: inconclusive; 3T3 cytotox: inconclusive; hNpr1 antagonist: inconclusive

Results for COCCNC(=O)CCc1c(C)nn(-c2ccc(OC)cc2)c1Oc1ccccc1F ?
FLuc inh: inactive; HEK293 tox: inconclusive; 3T3 cytotox: inconclusive; hNpr1 antagonist: -10%

What do the screens show for `COc1ccc(NC(=O)c2cc(C(C)(C)C)nc3c2cnn3C)cc1`?
HEK293 tox: 63µM*; 3T3 cytotox: inconclusive

Results for CC1(c2ccccc2)N(Cc2ccccc2)C(=O)OC12CCN(C(=O)COc1ccccc1)CC2 (stereo unspecified) ?
FLuc inh: inactive; HEK293 tox: inconclusive; 3T3 cytotox: 28µM*; hNpr1 antagonist: 2%

What do the screens show for `O=C(C1CCCC1)N1CCC2(CC1)CC(c1cccc(C(F)(F)F)c1)=NO2`?
HEK293 tox: 45µM*; 3T3 cytotox: inconclusive

How did COc1ccc(-c2ccc(-c3nc(CC(C)C)no3)cn2)c2cccnc12 do in these assays?
FLuc inh: inactive; HEK293 tox: 25µM*; 3T3 cytotox: inconclusive; hNpr1 antagonist: inconclusive

Results for O=C(NCCc1ccc(Cl)cc1)C1CCN(Cc2ccccc2-c2ccccc2F)CC1 ?
HEK293 tox: 32µM*; 3T3 cytotox: inconclusive

How did Cc1nnc(-c2cc(-c3cccnc3)ccn2)n1CCN1CCOCC1 do in these assays?
FLuc inh: inactive; HEK293 tox: 5%[172 µM]; 3T3 cytotox: inconclusive; hNpr1 antagonist: 3%[70.6 µM]

What do the screens show for `CCCC(=O)NC1CCN(c2ccnc3ccnn23)CC1`?
HEK293 tox: inactive; 3T3 cytotox: -8%[138 µM]

What do the screens show for `O=C(NCCCc1ccccn1)c1ccc2nc(-c3ccc(F)cc3)cn2c1`?
FLuc inh: inconclusive; HEK293 tox: 45µM*; 3T3 cytotox: inconclusive; hNpr1 antagonist: -13%

How did COc1ccc(CN2CCC(N3CC4CCCN4C3=O)CC2)cc1 (stereo unspecified) do in these assays?
FLuc inh: inactive; HEK293 tox: 0%[172 µM]; 3T3 cytotox: -3%[138 µM]; hNpr1 antagonist: 2%[70.6 µM]

How did CN(C)CCNC(=O)c1nc2nc(-c3ccccc3)c(-c3ccc(Cl)cc3)cc2n1C do in these assays?
FLuc inh: inactive; HEK293 tox: 40µM*; 3T3 cytotox: 25µM*; hNpr1 antagonist: -4%[70.6 µM]

How did Cc1nn2c(c1-c1ccccc1C(C)C)N(C(=O)Cc1ccc(O)cc1)CCC2 do in these assays?
FLuc inh: inactive; HEK293 tox: inconclusive; 3T3 cytotox: inconclusive; hNpr1 antagonist: -2%[70.6 µM]

What do the screens show for `CNC(=O)c1cc(C2CC2)nc2onc(C3CCN(C(=O)c4ccc(F)cc4)C3)c12` (stereo unspecified)?
HEK293 tox: inconclusive; 3T3 cytotox: -37%

How did CN1CCC(Cn2ccc3c(N4CCOCC4)nc(-c4cccc(C(N)=O)c4)cc32)CC1 do in these assays?
FLuc inh: inactive; HEK293 tox: inconclusive; 3T3 cytotox: 100µM*; hNpr1 antagonist: 1%[70.6 µM]
